Compounds with a hit are over-represented: about 3.8% of the library has one in this group of screens.
Nrf2 block = Nrf2 qHTS screen for inhibitors; hit rate 2.1% among 360,000; A549 ARE-Fluc reporter, luciferase luminescence, 18-24 h; Potency, µM (doses to about 46 µM), for inactives: at the highest dose activity change, negative = inhibition, hits mostly inhibitors; also: % is scaled to controls: 0 for no effect and ±100 for the full control effect; nearly all actives have a fitted effect of over 60% in size
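A549 ARE_Fluc cells (5000/well, 5% FBS OPTI-MEM) pre-incubated 2 h, then treated with compounds 18-24 h at 37C/5% CO2 in concentration-response. CellTiter-Fluor viability read first; BugLite luciferase luminescence after 15 min at room temperature gives Nrf2 activity.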
ATXN2 expr inh = Primary qHTS for Inhibitors of ATXN expression | Potency, µM (top dose mostly 57 µM), inactives show at the highest dose activity change, negative = inhibition, actives largely listed as inhibitors | HEK-293 ATXN2-luciferase reporter, luminescence, 24 h | hit rate 0.72% among 360,000; also: % is scaled to controls: 0 for no effect and ±100 for the full control effect; nearly all actives have a fitted effect of over 55% in size
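qHTS (up to 57 uM final) was run with 24 h compound exposure of reporter cells at 37 °C. Each well was multiplexed: SteadyGlo luminescence measured ATXN2-luciferase expression after a fluorogenic Gly-Phe-AFC viability readout (25 uM final).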
ATXN viability = Viability Counterscreen for Primary qHTS for Inhibitors of ATXN expression; hit rate 0.49% among 400,000; S2 cells (HEK-293 line with an ATXN2-luciferase reporter) viability, CellTiter-Fluor protease fluorescence, 24 h; Potency, µM (highest dose often 56.7 µM), usual class: cytotoxic; also: nearly all actives have a fitted effect of over 40% in size
HepG2 tox = qHTS for Inhibitors of TGF-b: Cytotox Counterscreen. HepG2 CAGA-GFP viability, ATP luminescence, 18 h. Potency, µM (doses to about 46.1 µM), for the others: top-dose activity change, negative = cytotoxicity, hits mostly cytotoxic. hit rate 0.76% among 410,000
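CellTiter-Glo luminescence gave cytotoxicity after 18 hours at 37 degrees C. The cells were HepG2 CAGA-GFP in 1% FBS DMEM, stimulated with 500 pg/mL TGF-beta after compound addition. %Activity was normalised to no-cell wells (complete cell-killing) and DMSO (no toxicity), and curves were fitted and classified.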
A549 viability = Nrf2 qHTS screen for inhibitors: counterscreen for cytotoxicity; A549 ARE-Fluc cells, CellTiter-Fluor viability, 18-24 h; Potency, µM (highest dose often 46 µM), for inactives: at the highest dose activity change, negative = cytotoxicity, usual class: inhibitors; hit rate 0.16% among 390,000; also: % is scaled to controls: 0 for no effect and ±100 for the full control effect
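Cytotoxicity counterscreen: CellTiter-Fluor fluorescence was measured in A549 ARE_Fluc cells after 18-24 h of compound exposure in a concentration series. The subsequent BugLite luminescent read reports ARE-luciferase activity.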
TGFb SMAD3 inh = qHTS for Inhibitors of TGF-b | AID 588855, 2011 | HepG2 CAGA-GFP TGF-b/SMAD3 reporter, GFP fluorescence, 18 h; TGF-beta stimulated, 500 pg/mL final | Potency, µM (titrated, usually from 46.1 µM), for inactives: at the highest dose activity, negative = inhibition, actives largely listed as inhibitors | hit rate 1.2% among 410,000; also: % is scaled to controls: 0 for no effect and ±100 for the full control effect; nearly all actives have a fitted effect of over 65% in size
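HEPG2 CAGA-GFP cells (1000/well, DMEM with 1% FBS) were pre-incubated 2 h at 37 degrees C, given compound by pin tool, then stimulated with TGF-beta at 500 pg/mL final for 18 h before per-cell GFP fluorescence imaging.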
* hit, by the source's call; i = inactive; ? = inconclusive; . = no result given. Calls follow the shape of the dose curve; as a rule, active = well fitted curve in the direction sought with a large enough effect; inconclusive = small, poorly fitted or top-dose-only effect, or another doubt; inactive = no such curve, though single readings can be large; an effect the other way counts as inactive or inconclusive. Potency is read from the fitted curve at half-maximal effect.

SMILES	Nrf2 block	ATXN2 expr inh	ATXN viability	HepG2 tox	A549 viability	TGFb SMAD3 inh
O=S1(=O)CCC(NC(=S)SCCOc2ccccc2)C1 (stereo unspecified)	?	-17.7%	?	-39.9%	?	20µM*
CCc1nc2ccc(C(=O)Nc3ccc(C(=O)N(C)C)cc3)cn2c1N(C)CCCc1ccccc1	.	?	28.2µM*	-20.4%	.	-6.0%
CC(C)CC(=O)N1CCN(S(=O)(=O)c2ccccc2)CC1	0.4%	.	.	-18.5%	-1.4%	-5.7%
CCC(=O)N1CCc2cc(S(=O)(=O)NCCC(=O)Nc3cccc(SC)c3)ccc21	-15.0%	-6.9%	i	-3.0%	-3.8%	-19.5%
O=C(Nc1ccn(Cc2ccccc2F)n1)c1ccc(COc2ccc(Br)cc2)cc1	6.51µM*	?	i	-47.4%	?	-16.7%
COCc1cc(=O)n2[nH]c(C)c(-c3ccc(Cl)cc3)c2n1	.	.	i	14.1µM*	.	-11.4%
O=C(NCC1CCN(c2ccc(S(=O)(=O)N3CCOCC3)cc2)CC1)Nc1ccccc1F	-28.8%	-4.6%	i	7.7%	-4.7%	11.9%
COCCNC(=S)N1CCc2cc(OC)c(OC)cc2C1COc1ccc(C(C)C)cc1 (stereo unspecified)	-15.5%	-19.6%	i	-19.5%	14.2%	-27.1%
FC(F)Sc1ccc(NC(=S)NC(c2ccccc2)c2ccccc2)cc1	?	.	?	11.2µM*	-21.5%	5.62µM*
CC(=O)Nc1cc(-c2cccc(C(=O)NCCN(C)C)c2)cn2c(-c3ccccc3)cnc12	.	?	i	-34.2%	.	68.3%
COc1cc(CNc2ncnc3c2[nH]c2ccc(C)cc23)cc(OC)c1	14.6µM*	.	i	-27.9%	-20.0%	?
C=CC(C)(C)c1c(O)c(CC=C(C)C)c(O)c2c(=O)c3ccc(O)c(O)c3oc12	?	?	28.2µM*	14.1µM*	?	11.2µM*
COc1cccc(CNC(=O)CCNS(=O)(=O)c2ccc3c(c2)CCCC(=O)N3)c1	-14.9%	8.1%	i	-16.5%	-2.7%	-5.8%
CC1(c2ccc(OCC#N)cc2)C=C(c2ccc(OCC#N)cc2)n2nc(C(F)(F)F)nc2N1 (stereo unspecified)	23.1µM*	?	i	2.1%	?	?
COc1ccccc1C(=O)NCCC(=O)Nc1ccc(S(=O)(=O)N2CC(C)CC(C)C2)cc1 (stereo unspecified)	13µM*	-22.6%	i	0.2%	-6.0%	?
Cc1ccc(Cc2c(-c3ccc(F)cc3)nc3cc(C)ccn23)cc1	.	-26.2%	28.2µM*	-37.4%	.	?
CSc1nc2ncc(C(=O)O)c(N)n2n1	4.2%	.	i	17.6%	0.4%	-8.8%
COc1ccccc1N(C(=O)CCl)c1cn(C(C)=O)c2ccccc12	23.1µM*	.	6.31µM*	11.2µM*	-1.5%	11.2µM*
CC(NC(=O)CCl)c1ccc(Cl)c(Cl)c1 (stereo unspecified)	-14.3%	?	?	17.8µM*	0.5%	?
O=[N+]([O-])c1cccc(S(=O)(=O)Nc2ccc(S(=O)(=O)N3CCCC3)cc2)c1	-15.9%	2.2%	i	-2.3%	-6.5%	-0.5%
Oc1ccccc1-c1nc(/C=C/c2ccccc2)nn1-c1ccccc1	-11.7%	8.3%	i	-24.5%	-0.5%	1.2%
Cc1ccc(Cl)cc1N1CCN(C(=S)NCCc2ccccc2)CC1	-9.6%	-27.2%	i	-36.8%	-5.7%	?
COc1ccc(C=C2SC(=S)NC2=O)c(OC)c1OC	?	16.4%	?	-14.7%	14.6µM*	-4.7%
CN(C)c1ccc(/C=C2\C=Cc3ccccc32)cc1N	.	.	.	-35.3%	.	-20.1%
c1ccc(P(c2ccccc2)c2cnc3ccccn23)cc1	-1.9%	.	.	.	-1.3%	.
SMILES	Nrf2 block	ATXN2 expr inh	ATXN viability	HepG2 tox	A549 viability	TGFb SMAD3 inh
CSc1ccc(/C=C/C(=O)NC(=O)c2ccccc2O)cc1	20.1%	0.5%	?	-29.1%	-0.5%	?
Cc1nn(CCc2nn[nH]n2)c2nc(-c3ccc(Br)cc3)cc(C(F)(F)F)c12	20.6µM*	-9.4%	i	-2.2%	?	-6.3%
CCOc1cccc(NCc2cc3c(C(C)(C)C)nn(-c4ccccc4)c3[nH]c2=O)c1	20.6µM*	-2.8%	i	-32.2%	?	?
Cc1ccc(C(C#N)c2ccc(C(=O)c3ccc(F)cc3)cc2)cc1 (stereo unspecified)	25.9µM*	-16.9%	i	-19.8%	-1.2%	-22.6%
O=C(CN1C(=O)CSc2ccc(S(=O)(=O)N3CCCC3)cc21)NCc1ccccc1Cl	-23.2%	.	.	3.0%	-1.1%	0.0%
COc1cc(C2CC(c3cccs3)=NN2C(=O)CCl)ccc1OC(F)F (stereo unspecified)	-20.6%	?	.	6.31µM*	-1.0%	6.31µM*
COc1ccccc1CNC(=O)c1cnc(N(C)C)nc1	.	8.6%	i	3.7%	2.2%	-2.7%
Cc1ccc(Cl)cc1N1CCN(c2cccc[n+]2C)CC1	8.2µM*	-20.8%	i	-5.5%	2.5%	0.9%
CCCCCCCC(=O)[O-].CCCCCCCC(=O)[O-].[Zn+2]	.	-2.0%	i	.	.	.
CCc1ccc(S(=O)(=O)/N=C2\C=C(Nc3ccc(O)cc3)C(=O)c3ccccc32)cc1	8.2µM*	3.55µM*	7.08µM*	1.12µM*	11.6µM*	0.891µM*
Cc1ccc(NCc2ccc(O)c3ncccc23)c(F)c1	20.6µM*	.	.	.	-10.3%	.
O=C(Nc1ccc(C(=O)O)cc1)/C(=C\c1ccco1)NC(=O)c1ccco1	0.7%	3.6%	i	1.3%	1.8%	7.6%
OCCCCNCc1ccc(OCc2ccc(Cl)cc2Cl)cc1	?	25.1µM*	25.1µM*	10µM*	?	?
Cc1nc2cccnc2n1-c1cccc(C(=O)N2CCN(c3ccc(Cl)cc3)CC2)c1	18.4µM*	.	.	-40.9%	-19.9%	0.0%
Cc1nc2c(-c3ccc(Cl)cc3)c(C)[nH]n2c(=O)c1Cc1ccccc1	14.6µM*	?	?	10µM*	?	11.2µM*
O=C(COc1ccc(Cl)cc1Cl)Nc1ccc(CN2CCOCC2)cc1	?	-24.7%	i	-13.9%	-14.5%	-16.2%

Assay outcomes: PubChem BioAssay, National Center for Advancing Translational Sciences (NCATS)
